High-throughput results from PubChem BioAssay.
Compounds with a hit are over-represented: about 12% of the library has one in this group of screens.
G9a block – blocks human histone lysine methyltransferase G9a. G9a H3K9 monomethylation, AlphaScreen, 2 h. Potency, µM (doses to about 102 µM), usual class: inhibitors. 350,000 tested, 8.8% active. Q96KQ7; further: nearly all actives have a fitted effect of over 75% in size
Target sequence (Q96KQ7 913-1193 limits assumed): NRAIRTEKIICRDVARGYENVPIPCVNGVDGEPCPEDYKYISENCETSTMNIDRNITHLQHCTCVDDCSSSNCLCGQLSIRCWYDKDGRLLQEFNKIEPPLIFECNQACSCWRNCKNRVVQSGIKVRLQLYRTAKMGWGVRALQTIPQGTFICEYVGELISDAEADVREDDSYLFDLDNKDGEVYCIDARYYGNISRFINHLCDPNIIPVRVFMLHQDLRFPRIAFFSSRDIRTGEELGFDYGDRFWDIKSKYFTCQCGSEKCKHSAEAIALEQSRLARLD
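AlphaScreen read-out: biotin-H3K9 peptide (500 nM) methylation by 20 nM enzyme with 20 uM SAM, 2 h at room temperature after 15 min compound preincubation; anti-monomethyl H3K9 antibody plus donor/acceptor beads, 10 min dark.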
Sfp PPTase inh – Sfp phosphopantetheinyl transferase inhibition; AID 1490; Biochemical Sfp PPTase activity, qHTS; 310,000 tested, 3.5% active; Potency, µM, usual class: inhibitors; Q9F4F7;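 further: the enzyme is Sfp with the accession as filed and its product quenches rhodamine fluorescence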
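Fluorescence-quenching assay: 15 nM Sfp-PPTase preincubated 15 min at room temperature with compound, then 5 uM rhodamine-CoA and 12.5 uM BHQ-2-labelled YbbR peptide added. Fluorescence (ex 525/em 598 nm) read at start and after 30 min; difference gives rate.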
BAZ2B block – BAZ2B (human) inhibition. Q9UIF8. AlphaScreen BAZ2B-H3K14Ac peptide displacement. Potency, µM (series often up to 114 µM), most hits filed as inhibitors. 360,000 tested, 4.4% active; further: nearly all actives have a fitted effect of over 60% in size
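Multi-concentration screen (max 110 uM) measuring displacement of acetylated histone H3 peptide from BAZ2B by AlphaScreen, using 50 nM protein, 50 nM peptide and 10 ug/mL streptavidin donor plus Ni-chelate acceptor beads.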
JMJD2A Tudor – blocks the human JMJD2A Tudor domain. O75164. AlphaScreen JMJD2A-Tudor / H3K4me3 peptide binding. Potency, µM (doses to about 114 µM), actives largely listed as inhibitors. 390,000 tested, 4.4% active; further: nearly all actives have a fitted effect of over 50% in size
L3MBTL1 block – L3MBTL1 (human) inhibition | AlphaScreen L3MBTL1–H3K9me1 peptide binding | Potency, µM (highest dose often 57.1 µM), hits mostly inhibitors | 230,000 tested, 0.66% active | AID 485360; further: nearly all actives have a fitted effect of over 60% in size
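AlphaScreen proximity signal between nickel-chelate acceptor and streptavidin donor beads (final 10 ug/mL) reports binding of 50 nM L3MBTL1 to 75 nM biotin-H3 K9me1 peptide; complex incubated with compounds 30 min at room temperature; cefsulodin titration as control.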
HP1b chromo inh – blocks HP1-beta chromodomain binding to methylated histone tails. P83916. 390,000 tested, 0.56% active. Potency, µM (doses to about 114 µM), most hits filed as inhibitors. AlphaScreen HP1-beta / biotin-H3K9me3 peptide binding; further: nearly all actives have a fitted effect of over 70% in size
Target sequence (P83916 whole entry, looked up): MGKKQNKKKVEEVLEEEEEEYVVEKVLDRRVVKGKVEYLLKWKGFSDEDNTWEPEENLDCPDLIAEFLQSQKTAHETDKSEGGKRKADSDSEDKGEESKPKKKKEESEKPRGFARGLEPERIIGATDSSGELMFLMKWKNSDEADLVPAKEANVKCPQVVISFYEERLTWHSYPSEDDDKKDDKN
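AlphaScreen: HP1-beta (50 nM) preformed 30 min with biotin-H3(1-18)K9me3 peptide (50 nM) in PBS pH 7.4, 0.01% Tween-20. Compound added for 30 min at RT, then streptavidin donor/nickel chelate acceptor beads (10 ug/mL) for 30 min.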
A number is an active result; – = inactive; ? = inconclusive; · = not tested or not shown; [ ] = remark or other dose. The call rests on the fitted dose curve; in most records, active means well fitted curve in the direction sought with a large enough effect; inconclusive means small, poorly fitted or top-dose-only effect, or another doubt; inactive means no such curve, though single readings can be large; an effect the other way counts as inactive or inconclusive.

SMILES	G9a block	Sfp PPTase inh	BAZ2B block	JMJD2A Tudor	L3MBTL1 block	HP1b chromo inh
COc1ccc(OCCNc2cc(N3CCOCC3)ccc2[N+](=O)[O-])cc1	?	–	?	79.4µM	–	–
Cc1ccc(C(=O)N/C(=C\c2ccco2)C(=O)N2CCCCC2)cc1	45µM	–	–	–	·	?
COc1cccc(NC(=O)CSc2nc(=O)n(Cc3cccnc3)c3c2CCC3)c1	–	·	–	–	·	–
COc1ccccc1NC(=O)C1=C(C)Nc2nc3ccccc3n2C1c1ccccc1Cl (configuration not stated)	–	·	–	–	·	–
Cc1nnc(NC(=O)c2ccc3ccccc3c2)o1	–	–	28µM	50µM	–	–
C=CCOc1ccccc1CN1CCC(CO)(CCOc2ccccc2)CC1	–	–	–	–	–	–
CC(=O)Nc1ccc(NS(=O)(=O)c2ccccc2)c2ccccc12	–	–	–	–	·	–
Nc1c(C(=O)Nc2nccs2)sc2nc(-c3cccs3)cc(C(F)(F)F)c12	–	–	?	?	·	–
C/C(=N\NC(=O)COc1ccc(C(C)(C)C)cc1)c1ccc(N2CCOCC2)cc1	10µM	–	–	–	–	–
Cc1ccc(S(=O)(=O)c2cn(C)c3cc(N4CCCC(C)C4)c(F)cc3c2=O)c(C)c1 (configuration not stated)	–	·	–	–	·	–
Cc1ccc2nc(CCc3ccc(N)cc3)[nH]c2c1	35.5µM	–	?	?	–	–
COc1ccc(-c2nc(-c3ccccc3)c(Nc3c(C)cccc3C)o2)cc1	·	–	·	·	·	·
C=C1CCC2C(CC2(C)C)C(=C)CC/C1=N/O (configuration not stated)	·	–	·	·	·	·
CC(O)CCC(=O)NNC(=S)Nc1ccccc1 (configuration not stated)	–[12.7 µM]	–	–	–	–	–
Cc1cc(NC(=O)CCC(=O)N(Cc2ccco2)C2(C(=O)NC3CCCC3)CCCCC2)no1	–	–	–	89.1µM	·	–
CN(C)S(=O)(=O)c1cccc(C(=O)N2CCc3ccccc32)c1	–	–	–	–[11.4 µM]	–	–
COc1ccccc1N1CCN(/N=C/c2ccc([N+](=O)[O-])cc2)CC1	18µM	–	18µM	28µM	–	?
COc1ccc(S(=O)(=O)n2nc(C)c(S(=O)(=O)N3CCC(C)CC3)c2C)cc1OC	–	·	?	?	·	–
Cc1ccc(-c2cc3ncc4c(n3n2)-c2ccccc2OC4)cc1	–	·	–	–	·	–
CCCCNC(=O)NS(=O)(=O)c1ccc(C(=O)O)cc1	·	–	·	·	·	·
CCNC(=O)c1c2c(nc3ccccc13)C(=O)N(C1CCCCC1)C2	–	·	–	–	·	–
Cc1ccc(-c2csc(NC(=O)C3CSC4(C)CCC(=O)N34)n2)cc1 (configuration not stated)	–[0.501 µM]	·	79µM	–	–	–
CCOc1ccc(-n2nc3ccc(NC(=O)CC)cc3n2)cc1	35.5µM	–	–	?	–	–
Cc1nnc(N=c2ssnc2Cl)o1	–[0.501 µM]	·	?	45µM	–	?
CCn1c(SCC(=O)N2CCN(c3ccccc3)CC2)nnc1-c1ccncc1	1.78µM	–	–	·	–	·
SMILES	G9a block	Sfp PPTase inh	BAZ2B block	JMJD2A Tudor	L3MBTL1 block	HP1b chromo inh
Cc1[nH][nH]c(=O)c1C(c1ccc(-c2ccccc2C(=O)O)o1)c1c(C)[nH][nH]c1=O	3.5µM	?	35µM	89µM	32µM	–
COc1ccc(CNC(=O)CCC(=O)Nc2cccnc2)cc1	40µM	–	–	–	–	–
CN1CCO[C@H](c2ccccc2)c2ccccc2C1	–[21.5 µM]	–	·	·	·	·
CC(NC(=O)c1ccccc1)c1nc2ccccc2n1Cc1ccccc1F (configuration not stated)	50µM	–	–	·	–	·
COc1ccc(S(=O)(=O)NCC(c2ccco2)N2CCc3ccccc32)cc1 (configuration not stated)	?	·	?	?	–	?
CCOC(=O)CSc1nc2cc3c(cc2c(=O)n1CCCC(=O)NCc1ccc2c(c1)OCO2)OCO3	?	·	–	–	·	–
Cc1oc(-c2ccccc2F)nc1CS(=O)(=O)CC(=O)N1CCOCC1	–	–	–	–	–	–
COc1ccc(C2C(C(=O)c3cccs3)=C(O)C(=O)N2c2nnc(C)s2)cc1OC (configuration not stated)	?	56µM	50µM	79µM	–	–
